# According to article PMC7862700, “An all-to-all approach to the identification of sequence-specific readers for epigenetic DNA modifications on cytosine”:
# How the values were obtained:
# Test in all cases: DAPPL (digital affinity profiling via proximity ligation, sequencing); 10 mM Tris-HCl pH 7.5, 50 mM NaCl, 1 mM DTT, 4% glycerol, room temperature, 30 min; GST-TFs on glutathione beads, 16-mer random dsDNA library, 0.1% formaldehyde crosslink after washing; high values mean tight binding
# [1] = target: T1, FEV (Homo sapiens, UniProt Q99581 1-238); conditions: protein: recombinant; tags: N-terminal GST; dsDNA, one strand shown
# T1 sequence: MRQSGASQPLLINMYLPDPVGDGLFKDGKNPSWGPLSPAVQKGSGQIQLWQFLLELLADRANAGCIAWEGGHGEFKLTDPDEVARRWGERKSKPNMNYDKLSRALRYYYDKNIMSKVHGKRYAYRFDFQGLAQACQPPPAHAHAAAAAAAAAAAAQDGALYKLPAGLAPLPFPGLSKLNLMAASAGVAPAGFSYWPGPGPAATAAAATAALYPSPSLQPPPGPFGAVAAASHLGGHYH
# Outline: (§1)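 Binding signal is each hexamer's read frequency for a factor divided by its frequency in the tag-only sample. The factors were GST-fused human transcription factors from yeast, captured on glutathione beads, DNA-barcoded and pooled with that sample. Pools were incubated with 200 nmole of a random double-stranded 16-mer DNA library in Tris/NaCl/DTT/glycerol buffer at room temperature for 30 min, then washed, crosslinked with 0.1% formaldehyde, proximity-ligated with BsaI/T4 ligase (1 h, 37 °C), PCR-amplified and sequenced on an Illumina NextSeq500.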
# [2] = target: ETV5 (Homo sapiens, UniProt P41161 1-510); conditions: protein: recombinant; tags: N-terminal GST; dsDNA, one strand shown
# Outline: as §1
# [3] = target: HSF1 (Homo sapiens, UniProt Q00613 1-529); conditions: protein: recombinant; tags: N-terminal GST; chain copies: 3; dsDNA, one strand shown
# Outline: as §1
# [4] = target: T2, SPIC (Homo sapiens, UniProt Q8N5J4 1-248); conditions: protein: recombinant; tags: N-terminal GST; dsDNA, one strand shown
# T2 sequence: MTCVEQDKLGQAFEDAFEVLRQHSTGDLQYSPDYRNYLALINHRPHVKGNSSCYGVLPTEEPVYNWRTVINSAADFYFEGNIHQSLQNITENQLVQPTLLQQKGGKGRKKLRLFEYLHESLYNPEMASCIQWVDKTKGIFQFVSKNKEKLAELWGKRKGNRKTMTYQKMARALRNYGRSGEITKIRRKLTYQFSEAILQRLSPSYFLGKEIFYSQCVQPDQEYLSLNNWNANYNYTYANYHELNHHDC
# Outline: as §1
# [5] = target: ELF4 (Homo sapiens, UniProt Q99607 1-663); conditions: protein: recombinant; tags: N-terminal GST; dsDNA, one strand shown
# Outline: as §1
# [6] = target: T3, ELK4 (Homo sapiens, UniProt P28324-2 1-405); conditions: protein: recombinant; tags: N-terminal GST; dsDNA, one strand shown
# T3 sequence: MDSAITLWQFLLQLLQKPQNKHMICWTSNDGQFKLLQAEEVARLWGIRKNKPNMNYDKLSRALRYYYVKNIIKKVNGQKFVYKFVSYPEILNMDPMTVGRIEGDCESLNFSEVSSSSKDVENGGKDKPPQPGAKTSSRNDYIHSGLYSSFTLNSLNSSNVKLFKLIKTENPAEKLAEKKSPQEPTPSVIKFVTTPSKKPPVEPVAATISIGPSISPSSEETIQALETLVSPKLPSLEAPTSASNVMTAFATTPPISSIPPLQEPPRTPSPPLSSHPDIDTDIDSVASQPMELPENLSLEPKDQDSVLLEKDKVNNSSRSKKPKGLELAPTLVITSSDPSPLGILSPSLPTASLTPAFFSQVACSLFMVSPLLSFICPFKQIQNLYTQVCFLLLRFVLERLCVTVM
# Outline: as §1
# [7] = target: T4, ETV2 (Homo sapiens, UniProt O00321 1-342); conditions: protein: recombinant; tags: N-terminal GST; dsDNA, one strand shown
# T4 sequence: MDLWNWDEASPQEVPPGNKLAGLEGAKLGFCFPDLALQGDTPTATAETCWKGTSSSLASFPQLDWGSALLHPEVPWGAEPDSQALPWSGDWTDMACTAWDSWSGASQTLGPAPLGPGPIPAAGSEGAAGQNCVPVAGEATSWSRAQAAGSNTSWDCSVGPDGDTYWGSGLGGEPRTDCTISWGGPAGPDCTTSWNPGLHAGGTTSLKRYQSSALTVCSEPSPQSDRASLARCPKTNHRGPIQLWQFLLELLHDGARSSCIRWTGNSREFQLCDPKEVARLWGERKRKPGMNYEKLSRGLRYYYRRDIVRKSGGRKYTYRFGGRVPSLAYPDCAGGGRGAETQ
# Outline: as §1
# [8] = target: T5, ELF3 (Homo sapiens, UniProt P78545 1-371); conditions: protein: recombinant; tags: N-terminal GST; dsDNA, one strand shown
# T5 sequence: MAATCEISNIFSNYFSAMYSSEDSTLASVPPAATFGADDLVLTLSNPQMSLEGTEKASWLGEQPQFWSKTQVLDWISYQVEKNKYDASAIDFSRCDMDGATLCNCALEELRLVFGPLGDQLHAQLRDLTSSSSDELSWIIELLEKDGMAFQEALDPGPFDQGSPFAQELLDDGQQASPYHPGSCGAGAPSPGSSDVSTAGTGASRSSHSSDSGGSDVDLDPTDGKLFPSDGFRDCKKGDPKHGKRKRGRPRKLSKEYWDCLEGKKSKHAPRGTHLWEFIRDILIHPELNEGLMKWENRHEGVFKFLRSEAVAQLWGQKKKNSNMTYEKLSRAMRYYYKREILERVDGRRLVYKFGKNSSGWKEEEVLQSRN
# Outline: as §1
# [9] = target: CRX (Homo sapiens, UniProt O43186 1-299); conditions: protein: recombinant; tags: N-terminal GST; dsDNA, one strand shown
# Outline: as §1
# [10] = target: ETV1 (Homo sapiens, UniProt P50549 1-477); conditions: protein: recombinant; tags: N-terminal GST; dsDNA, one strand shown
# Outline: as §1
# [11] = target: T6, ERF (Homo sapiens, UniProt P50548 1-548); conditions: protein: recombinant; tags: N-terminal GST; dsDNA, one strand shown
# T6 sequence: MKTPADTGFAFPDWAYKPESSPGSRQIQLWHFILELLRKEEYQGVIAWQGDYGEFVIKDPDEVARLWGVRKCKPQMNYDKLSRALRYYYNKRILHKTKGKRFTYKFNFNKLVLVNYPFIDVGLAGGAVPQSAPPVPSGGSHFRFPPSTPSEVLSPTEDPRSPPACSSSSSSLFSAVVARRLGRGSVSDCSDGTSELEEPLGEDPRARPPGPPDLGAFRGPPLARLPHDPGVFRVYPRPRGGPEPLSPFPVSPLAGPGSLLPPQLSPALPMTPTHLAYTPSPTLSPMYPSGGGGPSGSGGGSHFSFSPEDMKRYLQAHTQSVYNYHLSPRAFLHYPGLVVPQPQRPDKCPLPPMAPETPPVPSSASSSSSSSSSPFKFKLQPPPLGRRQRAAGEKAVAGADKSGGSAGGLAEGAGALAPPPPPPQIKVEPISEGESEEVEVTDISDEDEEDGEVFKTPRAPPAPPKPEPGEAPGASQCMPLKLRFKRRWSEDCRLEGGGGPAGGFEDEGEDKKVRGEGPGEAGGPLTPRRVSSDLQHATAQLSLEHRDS
# Outline: as §1
# [12] = target: T7, ETV3L (Homo sapiens, UniProt Q6ZN32 1-361); conditions: protein: recombinant; tags: N-terminal GST; dsDNA, one strand shown
# T7 sequence: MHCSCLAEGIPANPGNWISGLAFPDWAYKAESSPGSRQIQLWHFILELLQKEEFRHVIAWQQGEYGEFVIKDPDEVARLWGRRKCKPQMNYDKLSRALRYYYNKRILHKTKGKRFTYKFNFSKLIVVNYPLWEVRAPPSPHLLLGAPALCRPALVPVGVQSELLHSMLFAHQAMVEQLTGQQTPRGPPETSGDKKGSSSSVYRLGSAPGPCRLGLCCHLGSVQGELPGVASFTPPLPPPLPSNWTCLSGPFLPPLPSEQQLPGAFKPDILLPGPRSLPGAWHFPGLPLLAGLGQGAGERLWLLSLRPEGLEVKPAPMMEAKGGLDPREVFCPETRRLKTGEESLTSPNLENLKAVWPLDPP
# Outline: as §1
# [13] = target: T8, ETS2 (Homo sapiens, UniProt P15036 1-469); conditions: protein: recombinant; tags: N-terminal GST; dsDNA, one strand shown
# T8 sequence: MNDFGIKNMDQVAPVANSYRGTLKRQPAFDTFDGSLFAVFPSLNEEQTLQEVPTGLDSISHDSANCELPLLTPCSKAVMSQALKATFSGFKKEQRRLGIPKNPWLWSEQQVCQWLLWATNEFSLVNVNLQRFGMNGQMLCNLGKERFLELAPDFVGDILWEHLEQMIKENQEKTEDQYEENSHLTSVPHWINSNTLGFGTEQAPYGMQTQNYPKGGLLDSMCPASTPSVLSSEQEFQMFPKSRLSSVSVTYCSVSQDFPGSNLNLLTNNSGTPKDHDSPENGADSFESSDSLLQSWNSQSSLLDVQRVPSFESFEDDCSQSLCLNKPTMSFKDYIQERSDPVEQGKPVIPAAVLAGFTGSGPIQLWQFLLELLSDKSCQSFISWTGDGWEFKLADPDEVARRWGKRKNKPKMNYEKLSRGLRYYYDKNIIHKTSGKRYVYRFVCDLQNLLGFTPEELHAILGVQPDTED
# Outline: as §1
# [14] = target: T9, SPDEF (Homo sapiens, UniProt O95238 1-335); conditions: protein: recombinant; tags: N-terminal GST; dsDNA, one strand shown
# T9 sequence: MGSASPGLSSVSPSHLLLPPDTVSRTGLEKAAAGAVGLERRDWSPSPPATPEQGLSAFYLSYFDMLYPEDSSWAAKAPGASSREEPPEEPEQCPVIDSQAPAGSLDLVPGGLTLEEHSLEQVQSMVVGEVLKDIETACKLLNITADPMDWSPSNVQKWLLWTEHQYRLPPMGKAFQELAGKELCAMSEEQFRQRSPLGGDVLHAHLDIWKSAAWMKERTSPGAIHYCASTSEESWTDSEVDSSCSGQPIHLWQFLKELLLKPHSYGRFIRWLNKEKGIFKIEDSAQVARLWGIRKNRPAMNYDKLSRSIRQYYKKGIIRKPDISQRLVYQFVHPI
# Outline: as §1
# [15] = target: T10, ETV7 (Homo sapiens, UniProt Q9Y603 1-341); conditions: protein: recombinant; tags: N-terminal GST; dsDNA, one strand shown
# T10 sequence: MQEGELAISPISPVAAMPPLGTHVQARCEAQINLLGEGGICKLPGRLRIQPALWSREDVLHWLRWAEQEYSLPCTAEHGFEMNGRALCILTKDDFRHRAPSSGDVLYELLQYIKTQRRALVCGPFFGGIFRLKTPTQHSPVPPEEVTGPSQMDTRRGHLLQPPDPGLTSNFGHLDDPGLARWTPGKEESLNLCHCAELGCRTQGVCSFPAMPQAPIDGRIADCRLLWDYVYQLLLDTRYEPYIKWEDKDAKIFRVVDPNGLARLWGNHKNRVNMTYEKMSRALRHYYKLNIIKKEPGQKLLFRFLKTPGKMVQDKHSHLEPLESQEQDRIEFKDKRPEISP
# Outline: as §1
# [16] = target: T11, ELF5 (Homo sapiens, UniProt Q9UKW6-2 1-255); conditions: protein: recombinant; tags: N-terminal GST; dsDNA, one strand shown
# T11 sequence: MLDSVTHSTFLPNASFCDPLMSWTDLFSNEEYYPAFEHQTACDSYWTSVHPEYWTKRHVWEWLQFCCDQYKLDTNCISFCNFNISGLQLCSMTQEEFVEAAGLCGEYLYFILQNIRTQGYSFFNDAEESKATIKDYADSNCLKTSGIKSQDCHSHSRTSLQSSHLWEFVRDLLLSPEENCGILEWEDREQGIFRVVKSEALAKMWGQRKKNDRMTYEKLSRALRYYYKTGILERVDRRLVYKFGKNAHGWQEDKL
# Outline: as §1
# [17] = target: T12, ETV3 (Homo sapiens, UniProt P41162-2 1-143); conditions: protein: recombinant; tags: N-terminal GST; dsDNA, one strand shown
# T12 sequence: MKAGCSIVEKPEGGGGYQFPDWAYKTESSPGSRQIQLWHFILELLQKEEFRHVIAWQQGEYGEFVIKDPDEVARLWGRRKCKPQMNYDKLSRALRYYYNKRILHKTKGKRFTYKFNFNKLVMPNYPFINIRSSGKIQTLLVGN
# Outline: as §1
# [18] = target: ETV6 (Homo sapiens, UniProt P41212 1-452); conditions: protein: recombinant; tags: N-terminal GST; dsDNA, one strand shown
# Outline: as §1
# ETV1, sequence (P50549 whole entry): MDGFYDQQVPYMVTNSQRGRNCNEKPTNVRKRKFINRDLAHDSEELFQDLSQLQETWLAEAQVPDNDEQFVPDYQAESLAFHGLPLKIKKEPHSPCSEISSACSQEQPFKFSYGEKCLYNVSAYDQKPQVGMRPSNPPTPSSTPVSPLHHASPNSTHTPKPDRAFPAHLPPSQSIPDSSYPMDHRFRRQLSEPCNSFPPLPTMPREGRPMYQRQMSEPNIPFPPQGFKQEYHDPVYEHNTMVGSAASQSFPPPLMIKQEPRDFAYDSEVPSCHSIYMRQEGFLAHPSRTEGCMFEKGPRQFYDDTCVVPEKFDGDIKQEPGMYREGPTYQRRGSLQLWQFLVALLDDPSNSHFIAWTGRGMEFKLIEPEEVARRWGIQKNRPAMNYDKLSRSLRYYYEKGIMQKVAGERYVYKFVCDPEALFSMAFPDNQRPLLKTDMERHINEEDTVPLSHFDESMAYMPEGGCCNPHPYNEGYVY
# CRX, sequence (O43186 whole entry): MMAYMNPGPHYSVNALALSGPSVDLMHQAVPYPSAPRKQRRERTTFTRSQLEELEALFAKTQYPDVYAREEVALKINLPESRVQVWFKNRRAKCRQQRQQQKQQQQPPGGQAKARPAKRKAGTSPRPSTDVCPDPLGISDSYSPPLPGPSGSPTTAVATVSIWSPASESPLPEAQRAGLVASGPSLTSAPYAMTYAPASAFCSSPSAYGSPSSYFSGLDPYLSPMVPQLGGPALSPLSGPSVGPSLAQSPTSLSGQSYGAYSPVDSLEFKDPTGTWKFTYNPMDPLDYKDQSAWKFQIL
# ETV5, sequence (P41161 whole entry): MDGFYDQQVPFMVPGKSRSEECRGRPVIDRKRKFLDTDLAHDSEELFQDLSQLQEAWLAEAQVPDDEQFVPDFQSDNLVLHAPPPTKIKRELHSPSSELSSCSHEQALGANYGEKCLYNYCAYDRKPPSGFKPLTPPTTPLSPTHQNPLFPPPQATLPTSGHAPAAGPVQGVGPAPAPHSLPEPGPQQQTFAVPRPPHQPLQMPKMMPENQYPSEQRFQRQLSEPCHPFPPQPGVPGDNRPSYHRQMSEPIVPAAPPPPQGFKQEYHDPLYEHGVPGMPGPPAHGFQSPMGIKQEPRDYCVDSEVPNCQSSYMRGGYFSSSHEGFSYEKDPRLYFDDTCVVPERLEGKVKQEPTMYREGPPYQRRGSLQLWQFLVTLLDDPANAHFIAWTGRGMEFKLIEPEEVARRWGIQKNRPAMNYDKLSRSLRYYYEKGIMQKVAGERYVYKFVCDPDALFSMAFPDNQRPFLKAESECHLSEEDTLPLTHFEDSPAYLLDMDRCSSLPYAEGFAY
# HSF1, sequence (Q00613 whole entry): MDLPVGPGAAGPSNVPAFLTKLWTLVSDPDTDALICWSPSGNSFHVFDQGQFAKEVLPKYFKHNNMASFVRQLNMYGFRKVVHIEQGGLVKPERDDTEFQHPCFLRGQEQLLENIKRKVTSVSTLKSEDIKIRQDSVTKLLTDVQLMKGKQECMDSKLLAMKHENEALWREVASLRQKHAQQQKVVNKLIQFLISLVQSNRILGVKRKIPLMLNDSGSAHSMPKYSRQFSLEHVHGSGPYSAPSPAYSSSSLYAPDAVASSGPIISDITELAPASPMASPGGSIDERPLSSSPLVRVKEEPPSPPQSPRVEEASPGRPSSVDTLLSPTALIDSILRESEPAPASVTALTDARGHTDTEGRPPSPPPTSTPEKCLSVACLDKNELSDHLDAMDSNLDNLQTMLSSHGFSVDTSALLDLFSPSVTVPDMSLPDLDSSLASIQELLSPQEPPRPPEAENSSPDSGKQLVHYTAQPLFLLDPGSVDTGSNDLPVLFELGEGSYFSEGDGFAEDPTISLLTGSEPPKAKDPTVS
# ELF4, sequence (Q99607 whole entry): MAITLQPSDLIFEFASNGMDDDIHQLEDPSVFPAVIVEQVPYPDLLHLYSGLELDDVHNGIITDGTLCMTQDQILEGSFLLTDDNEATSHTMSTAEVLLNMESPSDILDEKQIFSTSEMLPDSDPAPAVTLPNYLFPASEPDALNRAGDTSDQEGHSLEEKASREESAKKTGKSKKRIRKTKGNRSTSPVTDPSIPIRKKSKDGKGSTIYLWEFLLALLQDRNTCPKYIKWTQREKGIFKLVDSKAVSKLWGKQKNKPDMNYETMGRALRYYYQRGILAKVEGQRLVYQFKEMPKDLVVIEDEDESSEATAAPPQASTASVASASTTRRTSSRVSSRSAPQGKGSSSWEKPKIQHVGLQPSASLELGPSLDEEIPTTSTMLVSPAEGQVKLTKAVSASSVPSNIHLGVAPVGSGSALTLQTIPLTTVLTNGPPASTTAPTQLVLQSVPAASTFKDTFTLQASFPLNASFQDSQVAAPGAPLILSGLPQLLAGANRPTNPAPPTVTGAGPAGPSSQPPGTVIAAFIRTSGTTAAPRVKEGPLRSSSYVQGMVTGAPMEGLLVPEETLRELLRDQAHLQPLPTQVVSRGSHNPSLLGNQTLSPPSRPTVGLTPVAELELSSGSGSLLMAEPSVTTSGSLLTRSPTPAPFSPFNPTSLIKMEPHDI
# ETV6, sequence (P41212 whole entry): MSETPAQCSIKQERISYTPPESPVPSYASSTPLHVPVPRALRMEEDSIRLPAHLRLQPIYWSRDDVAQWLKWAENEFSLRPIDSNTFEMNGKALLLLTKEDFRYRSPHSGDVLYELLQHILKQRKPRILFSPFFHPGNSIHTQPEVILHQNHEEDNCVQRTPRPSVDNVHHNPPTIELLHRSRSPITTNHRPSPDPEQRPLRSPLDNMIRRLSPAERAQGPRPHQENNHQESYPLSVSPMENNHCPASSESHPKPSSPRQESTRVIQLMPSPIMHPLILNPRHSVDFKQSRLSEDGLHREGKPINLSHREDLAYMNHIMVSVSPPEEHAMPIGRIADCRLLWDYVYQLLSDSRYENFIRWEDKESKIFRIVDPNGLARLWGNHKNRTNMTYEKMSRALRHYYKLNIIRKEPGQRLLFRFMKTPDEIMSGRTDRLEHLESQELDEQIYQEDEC
sequence,measurement,setting,value
GCTAGC,binding signal,[1],"1.31 fold enrichment (6-mer frequency, TF over GST control)"
same,binding signal,[2],"1.24 fold enrichment (6-mer frequency, TF over GST control)"
same,binding signal,[3],"1.19 fold enrichment (6-mer frequency, TF over GST control)"
same,binding signal,[4],"1.28 fold enrichment (6-mer frequency, TF over GST control)"
same,binding signal,[5],"1.3 fold enrichment (6-mer frequency, TF over GST control)"
same,binding signal,[6],"1.23 fold enrichment (6-mer frequency, TF over GST control)"
same,binding signal,[7],"1.39 fold enrichment (6-mer frequency, TF over GST control)"
same,binding signal,[8],"1.2 fold enrichment (6-mer frequency, TF over GST control)"
same,binding signal,[9],"1.05 fold enrichment (6-mer frequency, TF over GST control)"
same,binding signal,[10],"1.24 fold enrichment (6-mer frequency, TF over GST control)"
same,binding signal,[11],"1.2 fold enrichment (6-mer frequency, TF over GST control)"
same,binding signal,[12],"1.35 fold enrichment (6-mer frequency, TF over GST control)"
same,binding signal,[13],"1.2 fold enrichment (6-mer frequency, TF over GST control)"
same,binding signal,[14],"1.13 fold enrichment (6-mer frequency, TF over GST control)"
same,binding signal,[15],"1.24 fold enrichment (6-mer frequency, TF over GST control)"
same,binding signal,[16],"1.15 fold enrichment (6-mer frequency, TF over GST control)"
same,binding signal,[17],"1.16 fold enrichment (6-mer frequency, TF over GST control)"
same,binding signal,[18],"1.09 fold enrichment (6-mer frequency, TF over GST control)"
